In experiment [1] the target is Cytochrome P450 2C19 (Homo sapiens) (UniProt P33261). Put plainly: Cytochrome P450 Family 2 Subfamily C Member 19 (CYP2C19) small molecule antagonists: luciferase reporter qHTS assay (AID 1671197). For activity change, negative = inhibition: series mostly up to about 120 µM. Note: nearly all actives have a fitted effect of over 65% in size. The gist of the method: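 Enzyme-substrate mix with proluciferin substrate (P450-Glo CYP2C19 system) preincubated with compounds 10 min at room temperature; NADPH regeneration solution added, 37C for 1 h; detection reagent stops reaction, luminescence read after 20 min. Ketoconazole positive control.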

For experiment [2], the target named is Cytochrome P450 2C9 (Homo sapiens) (UniProt P11712). Nature of the experiment: Cytochrome P450 Family 2 Subfamily C Member 9 (CYP2C9) small molecule antagonists: luciferase reporter qHTS assay (AID 1671198). For activity change, negative = inhibition: series mostly up to about 120 µM. Note: nearly all actives have a fitted effect of over 50% in size. The gist of the method: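 Enzyme-substrate mix preincubated with compound 10 min at room temperature; reaction started with NADPH regeneration solution, 1 h 37C. Luminescent luciferin product read after 20 min detection reagent.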
Background: In a reporter assay the amount or activity of a reporter protein is the signal.

The target in experiment [3] is Cytochrome P450 2D6 (Homo sapiens) (UniProt P10635). Put plainly: Cytochrome P450 Family 2 Subfamily D Member 6 (CYP2D6) small molecule antagonists: luciferase reporter qHTS assay (AID 1671196). For activity change, negative = inhibition: series mostly up to about 120 µM. Note: nearly all actives have a fitted effect of over 50% in size. The gist of the method: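 P450-Glo format: CYP2D6 converts a proluciferin substrate to luciferin in an NADPH-driven reaction lasting 1 h at room temperature. Light output, proportional to CYP2D6 activity, reflects interference by test chemicals.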

Experiment [4] has as its target Cytochrome P450 1A2 (Homo sapiens) (UniProt P05177). Put plainly: Cytochrome P450 Family 1 Subfamily A Member 2 (CYP1A2) small molecule antagonists: luciferase reporter qHTS assay (AID 1671199). For activity change, negative = inhibition: series mostly up to about 120 µM. Note: nearly all actives have a fitted effect of over 50% in size. The gist of the method: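 Inhibition of CYP1A2 conversion of proluciferin to luciferin, detected by luminescence. Reaction run 1 h at room temperature with NADPH regeneration after brief compound preincubation.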

Experiment [5] has as its target Cytochrome P450 3A4 (Homo sapiens) (UniProt P08684). Put plainly: Cytochrome P450 Family 3 Subfamily A Member 4 (CYP3A4) small molecule antagonists: luciferase reporter qHTS assay (AID 1671201). For activity change, negative = inhibition: series mostly up to about 120 µM. Note: nearly all actives have a fitted effect of over 50% in size. The gist of the method: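 Luminescent readout (RLU) proportional to CYP3A4 activity, from luciferin generated off a proluciferin substrate. Enzyme–substrate mix plus compound 10 min at room temp, NADPH regeneration 1 h, detection reagent 20 min.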

Experiment [6] has as its target Voltage-gated inwardly rectifying potassium channel KCNH2 (Homo sapiens) (UniProt Q12809). Nature of the experiment: Human Ether-a-go-go-Related Gene (hERG) channel small molecule antagonists: fluorescence cell-based qHTS assay (AID 1671200).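 For activity change, negative = inhibition: hERG-expressing U2OS cells given a thallium stimulus after FluxOR II dye loading; series mostly up to about 77 µM.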 Note: nearly all actives have a fitted effect of over 50% in size. The gist of the method: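 Read-out: thallium influx as a surrogate for potassium, tracked as fluorescence (480 nm ex/540 nm em) every second for 2 min after Stimulus Buffer addition in dye-loaded hERG-U2OS cells.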

Structures are written as SMILES. Inconclusive results are not listed. Values without a mark were called inactive. Activity calls are given as the source filed them. Calls come from the whole dose curve; as a rule, active = well fitted curve in the direction sought with a large enough effect in the repeat runs; inconclusive = weak or mixed curves; inactive = no such curve, though single readings can be large; an effect the other way counts as inactive or inconclusive.
% is set by controls: 0 for no effect and ±100 for the full control effect; potency is the fitted concentration of half-maximal effect.

Chain of Cytochrome P450 2D6 (Homo sapiens) (P10635 whole entry, looked up): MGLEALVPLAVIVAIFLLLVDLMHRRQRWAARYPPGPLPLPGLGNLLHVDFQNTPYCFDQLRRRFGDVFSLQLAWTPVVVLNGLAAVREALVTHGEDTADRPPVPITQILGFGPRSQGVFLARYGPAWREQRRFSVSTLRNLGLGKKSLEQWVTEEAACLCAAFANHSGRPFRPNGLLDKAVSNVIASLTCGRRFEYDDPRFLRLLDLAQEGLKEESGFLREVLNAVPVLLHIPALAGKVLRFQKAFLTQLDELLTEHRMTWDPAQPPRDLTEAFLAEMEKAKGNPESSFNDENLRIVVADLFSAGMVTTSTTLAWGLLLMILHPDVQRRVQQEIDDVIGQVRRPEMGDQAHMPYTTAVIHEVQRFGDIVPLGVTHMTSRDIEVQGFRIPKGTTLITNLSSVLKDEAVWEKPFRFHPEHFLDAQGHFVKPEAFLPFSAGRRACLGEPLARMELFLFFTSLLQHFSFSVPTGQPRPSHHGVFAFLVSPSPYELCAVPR
Chain of Cytochrome P450 1A2 (Homo sapiens) (P05177 whole entry, looked up): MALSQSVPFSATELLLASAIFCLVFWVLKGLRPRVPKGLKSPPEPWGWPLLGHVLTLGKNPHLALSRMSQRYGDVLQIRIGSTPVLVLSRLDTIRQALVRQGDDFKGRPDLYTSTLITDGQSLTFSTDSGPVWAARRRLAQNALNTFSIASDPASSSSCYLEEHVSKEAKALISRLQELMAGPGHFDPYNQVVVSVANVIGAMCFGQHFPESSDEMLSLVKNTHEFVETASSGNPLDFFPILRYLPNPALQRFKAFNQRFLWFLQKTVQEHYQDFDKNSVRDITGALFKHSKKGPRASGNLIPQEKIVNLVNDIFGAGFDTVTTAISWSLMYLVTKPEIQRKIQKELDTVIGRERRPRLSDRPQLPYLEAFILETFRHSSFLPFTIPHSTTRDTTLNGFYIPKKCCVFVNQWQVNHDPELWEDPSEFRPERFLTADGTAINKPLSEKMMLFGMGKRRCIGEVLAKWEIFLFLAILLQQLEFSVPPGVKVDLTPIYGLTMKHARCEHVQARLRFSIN
Chain of Cytochrome P450 2C9 (Homo sapiens) (P11712 whole entry, looked up): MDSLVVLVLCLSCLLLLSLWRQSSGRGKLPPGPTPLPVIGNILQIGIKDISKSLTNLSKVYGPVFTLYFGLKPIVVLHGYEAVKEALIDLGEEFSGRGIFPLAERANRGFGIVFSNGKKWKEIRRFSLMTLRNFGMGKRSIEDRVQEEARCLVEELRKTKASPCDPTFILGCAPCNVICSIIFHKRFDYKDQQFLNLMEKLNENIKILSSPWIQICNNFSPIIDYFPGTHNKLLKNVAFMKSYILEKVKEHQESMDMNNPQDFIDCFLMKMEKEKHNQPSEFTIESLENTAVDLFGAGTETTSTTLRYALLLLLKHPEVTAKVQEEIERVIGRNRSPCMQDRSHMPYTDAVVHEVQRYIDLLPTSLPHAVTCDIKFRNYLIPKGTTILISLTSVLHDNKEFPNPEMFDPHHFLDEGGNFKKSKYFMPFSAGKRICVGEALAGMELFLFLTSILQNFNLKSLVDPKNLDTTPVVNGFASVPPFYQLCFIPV
Chain of Voltage-gated inwardly rectifying potassium channel KCNH2 (Homo sapiens) (Q12809 whole entry, looked up): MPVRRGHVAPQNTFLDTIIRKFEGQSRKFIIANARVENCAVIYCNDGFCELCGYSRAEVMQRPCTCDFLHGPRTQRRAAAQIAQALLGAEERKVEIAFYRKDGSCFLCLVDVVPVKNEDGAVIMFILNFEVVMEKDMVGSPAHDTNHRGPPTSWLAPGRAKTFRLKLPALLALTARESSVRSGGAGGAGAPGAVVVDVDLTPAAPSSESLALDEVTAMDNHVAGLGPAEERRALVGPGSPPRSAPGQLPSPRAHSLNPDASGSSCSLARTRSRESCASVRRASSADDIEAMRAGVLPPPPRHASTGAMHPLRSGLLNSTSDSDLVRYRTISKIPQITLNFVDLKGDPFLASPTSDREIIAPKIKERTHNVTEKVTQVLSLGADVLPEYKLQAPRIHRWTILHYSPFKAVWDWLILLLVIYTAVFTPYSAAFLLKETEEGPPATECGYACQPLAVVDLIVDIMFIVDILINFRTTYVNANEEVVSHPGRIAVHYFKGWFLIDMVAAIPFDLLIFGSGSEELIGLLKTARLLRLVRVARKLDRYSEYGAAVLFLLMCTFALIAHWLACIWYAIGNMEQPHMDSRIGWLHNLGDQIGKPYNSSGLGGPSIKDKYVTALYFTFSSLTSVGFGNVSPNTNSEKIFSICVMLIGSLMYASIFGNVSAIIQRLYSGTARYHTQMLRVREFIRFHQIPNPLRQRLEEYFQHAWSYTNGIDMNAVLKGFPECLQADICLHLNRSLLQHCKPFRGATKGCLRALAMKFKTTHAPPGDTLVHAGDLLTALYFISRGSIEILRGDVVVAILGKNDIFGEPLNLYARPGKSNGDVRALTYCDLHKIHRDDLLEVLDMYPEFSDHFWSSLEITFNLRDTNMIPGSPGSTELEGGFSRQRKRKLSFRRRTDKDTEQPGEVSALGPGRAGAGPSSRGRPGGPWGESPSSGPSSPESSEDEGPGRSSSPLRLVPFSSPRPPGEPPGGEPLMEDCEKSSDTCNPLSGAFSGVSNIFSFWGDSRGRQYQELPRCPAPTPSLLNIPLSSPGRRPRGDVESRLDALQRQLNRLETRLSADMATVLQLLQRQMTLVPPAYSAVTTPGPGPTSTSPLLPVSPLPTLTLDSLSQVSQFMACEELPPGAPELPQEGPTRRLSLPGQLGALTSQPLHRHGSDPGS
Chain of Cytochrome P450 2C19 (Homo sapiens) (P33261 whole entry, looked up): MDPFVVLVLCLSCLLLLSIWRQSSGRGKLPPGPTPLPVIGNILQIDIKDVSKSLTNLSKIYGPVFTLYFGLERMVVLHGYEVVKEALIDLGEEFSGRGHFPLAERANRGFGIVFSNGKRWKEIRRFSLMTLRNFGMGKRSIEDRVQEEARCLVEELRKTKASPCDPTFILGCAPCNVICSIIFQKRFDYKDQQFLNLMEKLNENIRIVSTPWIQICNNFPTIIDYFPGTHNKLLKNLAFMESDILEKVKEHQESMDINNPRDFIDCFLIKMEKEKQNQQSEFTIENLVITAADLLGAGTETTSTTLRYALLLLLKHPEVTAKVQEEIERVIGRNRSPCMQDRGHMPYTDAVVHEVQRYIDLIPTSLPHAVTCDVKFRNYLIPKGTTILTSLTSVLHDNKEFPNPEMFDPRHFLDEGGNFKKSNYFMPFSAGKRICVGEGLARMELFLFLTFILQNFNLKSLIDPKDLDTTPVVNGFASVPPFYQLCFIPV
Chain of Cytochrome P450 3A4 (Homo sapiens) (P08684 whole entry, looked up): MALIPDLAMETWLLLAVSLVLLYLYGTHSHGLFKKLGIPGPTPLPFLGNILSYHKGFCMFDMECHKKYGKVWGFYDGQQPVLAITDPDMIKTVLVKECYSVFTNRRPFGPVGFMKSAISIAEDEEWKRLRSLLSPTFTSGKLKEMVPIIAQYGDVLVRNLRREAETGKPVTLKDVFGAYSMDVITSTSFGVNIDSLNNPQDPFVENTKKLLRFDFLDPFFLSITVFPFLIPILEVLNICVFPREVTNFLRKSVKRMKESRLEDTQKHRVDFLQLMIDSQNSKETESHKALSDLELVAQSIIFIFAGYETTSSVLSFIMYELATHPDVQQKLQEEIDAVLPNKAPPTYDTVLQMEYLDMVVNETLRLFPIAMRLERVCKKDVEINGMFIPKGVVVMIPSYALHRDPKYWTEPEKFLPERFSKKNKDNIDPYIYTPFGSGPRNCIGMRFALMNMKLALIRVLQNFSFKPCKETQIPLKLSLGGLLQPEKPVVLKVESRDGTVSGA

Take `Cc1cc(CCCOc2c(C)cc(-c3noc(C(F)(F)F)n3)cc2C)on1`: the results for the Potency in experiment [1] and in experiment [2] were 21.9 µM (active) and 8.71 µM (active), respectively.
Take `O=C(O)CCC(=O)c1ccc(-c2ccccc2)cc1`: the Potency entry in experiment [3], in experiment [2], in experiment [4] and in experiment [5] was “inactive” throughout.
As for `CNCc1ccc(NC(=O)c2c[nH]c3c2C(=O)CCC3)cc1`, the Potency result in experiment [3] is “inactive”. The Potency in experiment [4] is 31.7 µM (active).
For the molecule `C=CC(=O)NC(C)C`, the Potency result in experiment [3], in experiment [1] and in experiment [5] was “inactive” throughout.
For `CCCCCCCC/C=C/C(=O)O`, the Potency result in experiment [3], in experiment [1], in experiment [6] and in experiment [5] was “inactive” each time.
Regarding `COc1ccc(-c2cc(C(F)F)nn2-c2ccc(S(N)(=O)=O)cc2)cc1F`, the Potency in experiment [3] is 8.71 µM (active). For the same molecule, the Potency entry in experiment [4] is “inactive”.
On to `CC(=O)C(=O)CC(C)C`, for which the Potency result in experiment [3], in experiment [6] and in experiment [5] was “inactive” in each case. Besides, the Potency in experiment [1] is 35.4 µM (active).
Consider `c1ccc(CNc2ncnc3c2ncn3C2CCCCO2)cc1` (stereo not given), for which the Potency entry in experiment [3] and in experiment [5] was “inactive” in each case. Besides, in experiment [4], the Potency was 28.3 µM (active).
Regarding `CC(C)(C)NCC(O)COc1cccc2c1C[C@H](O)[C@H](O)C2` (stereo not given in full), the Potency entry in experiment [3], in experiment [1], in experiment [6] and in experiment [5] was “inactive” each time.
With `Nc1ccc(N=Nc2ccc(N)cc2)cc1`, the Potency entry in experiment [3] was “inactive”. The Potency in experiment [4] is 10 µM (active); in experiment [5], 5.02 µM (active).
`O=C(Nc1ccc(C(=O)O)c(O)c1)c1ccccc1`: in experiment [3], the Potency is 15.5 µM (active). The Potency result in experiment [4] and in experiment [6] was “inactive” throughout.
For the molecule `O=C(O)CCCc1c[nH]c2ccccc12`, the Potency result in experiment [3], in experiment [4] and in experiment [6] was “inactive” throughout.
Consider `CC(C)(C)S`, for which the Potency in experiment [3] was 7.34 µM (active); in experiment [1] it was 41.3 µM (active). The Potency entry in experiment [6] is “inactive”.
As for `CCCCCCCCCCCC(=O)OCC(O)CO` (stereo not given), in experiment [1], the Potency was 79.6 µM (active).
For the molecule `O=C(O)CCS`, the Potency entry in experiment [1], in experiment [2] and in experiment [4] was “inactive” in each case.
Take `CCCC(=O)OC(=O)CCC`: the Potency result in experiment [3], in experiment [1] and in experiment [6] was “inactive” in each case.
For the molecule `Cc1ccc(NC(=O)N(C)C)cc1NC(=O)N(C)C`, in experiment [1], the Potency entry is “inactive”.
As for `CCC(Cl)CC(Cl)C(Cl)C(Cl)C(Cl)C(C)Cl` (stereo not given), the Potency in experiment [1] was 1.73 µM (active); in experiment [2], 1.38 µM (active).
Regarding `CC(C)(C)CCCCCCOC(=O)c1ccccc1C(=O)OCCCCCCC(C)(C)C`, the Potency result in experiment [3], in experiment [2], in experiment [4], in experiment [6] and in experiment [5] was “inactive” in each case.
Take `c1ccc2sc(SSc3nc4ccccc4s3)nc2c1`: the Potency in experiment [1] was 4.77 µM (active); in experiment [2], 9.52 µM (active). Further, the activity change, negative = inhibition in experiment [4] is -16.1% [at 23.6 µM].
For `C=CCOC(=O)COCCC(C)C`, the Potency result in experiment [4], in experiment [6] and in experiment [5] was “inactive” throughout.
`BrC(Br)C(Br)Br`: the Potency entry in experiment [2] and in experiment [5] was “inactive” throughout.
For `CCCCOCCOC(=O)c1cccnc1`, the Potency entry in experiment [6] is “inactive”.
Regarding `CCCCC(CC)COS(=O)(=O)O` (stereo not given), the Potency result in experiment [1], in experiment [4], in experiment [6] and in experiment [5] was “inactive” throughout.
`CC(O)Cn1cnc2c1c(=O)n(C)c(=O)n2C` (stereo not given): in experiment [6], the Potency entry was “inactive”.
Regarding `COC(=O)C1=C(C)NC(C)=C(C(=O)OC(C)(C)CN(C)CCC(c2ccccc2)c2ccccc2)C1c1cccc([N+](=O)[O-])c1` (stereo not given), the Potency in experiment [1] was 1.38 µM (active); in experiment [6] it was 2.39 µM (active).
`O=C(O)CN1C(=O)c2cccc3cccc(c23)C1=O`: in experiment [6], the Potency entry was “inactive”.
`COc1ccc(N)c([N+](=O)[O-])c1`: the Potency in experiment [4] is 8.94 µM (active). Besides, in experiment [6], the Potency entry is “inactive”.
For `CC(C)Cc1ccc(CC(=O)O)cc1`, the Potency result in experiment [1], in experiment [4], in experiment [6] and in experiment [5] was “inactive” throughout.
For `COc1cc(NC(C)CCCN)c2ncccc2c1` (stereo not given), the Potency entry in experiment [6] is “inactive”.
Same read-out and setting: the result for `CCCCCC` reads “inactive”; that for `O=NN(CCCl)C(=O)NCCCl`, “inactive”.
Take `CC(C)COC(=O)COc1cc(Cl)c(Cl)cc1Cl`: the results for the Potency in experiment [1] and in experiment [4] were 8.91 µM (active) and 31.6 µM (active), respectively.
As for `O=C(O)CNC(=O)c1ccccc1I`, the Potency result in experiment [2], in experiment [6] and in experiment [5] was “inactive” each time.
As to `CCN(CC)CC(=O)Nc1c(C)cccc1C(=O)OC`, the Potency entry in experiment [2], in experiment [4], in experiment [6] and in experiment [5] was “inactive” throughout.
In the case of `Cc1cccc(C)c1NC(=O)c1cc(S(N)(=O)=O)c(Cl)cc1O`, the Potency entry in experiment [1], in experiment [4] and in experiment [5] was “inactive” in each case.
For the molecule `CC(C)c1ccc(C(=O)N=C(N)N)cc1S(C)(=O)=O`, the Potency result in experiment [1] and in experiment [5] was “inactive” throughout. For the same molecule, the Potency in experiment [4] was 44.4 µM (active).
With `Cc1cn([C@H]2C[C@H](F)[C@@H](CO)O2)c(=O)[nH]c1=O`, the Potency result in experiment [1] and in experiment [6] was “inactive” in each case.
Regarding `Cc1cccc2sc(N)nc12`, the Potency in experiment [1] was 22.7 µM (active); in experiment [4] it was 18.1 µM (active). Moreover, the Potency entry in experiment [6] and in experiment [5] was “inactive” throughout.
For `COc1cc(C(C)=O)ccc1OCCCN1CCC(c2noc3cc(F)ccc23)CC1`, the Potency result in experiment [1] and in experiment [4] was “inactive” in each case.
Turning to `C=Cc1ccc(OC(C)=O)cc1`, the Potency result in experiment [1], in experiment [6] and in experiment [5] was “inactive” each time.
For `CCN(CC)C(=O)N1CCN(C)CC1`, the Potency result in experiment [1], in experiment [6] and in experiment [5] was “inactive” throughout.
As to `CC(CN(CCN(CC(C)OCCO)CC(C)OCCO)CC(C)OCCO)OCCO` (stereo not given), the Potency in experiment [1] is 86.1 µM (active). The Potency result in experiment [4] and in experiment [6] was “inactive” in each case.
Turning to `O=C(O)/C=C/c1ccc(O)c(O)c1`, the Potency entry in experiment [2], in experiment [4] and in experiment [5] was “inactive” throughout.
`COC(CC(C)CCCC(C)(C)O)OC` (stereo not given): the Potency in experiment [1] is 35.6 µM (active). In addition, the Potency entry in experiment [6] and in experiment [5] was “inactive” in each case.
On to `CCNc1nc(N)nc(Cl)n1`, for which the Potency result in experiment [2], in experiment [6] and in experiment [5] was “inactive” throughout. In experiment [4], the Potency is 31.7 µM (active).
Regarding `CC(=O)OCC1=C(C(=O)O)N2C(=O)[C@@H](NC(=O)CSc3ccncc3)[C@H]2SC1`, the Potency in experiment [2] is 13.8 µM (active). For the same molecule, the Potency result in experiment [4] and in experiment [6] was “inactive” in each case.
For `CC1=CC[C@@]23C[C@@H]1C(C)(C)[C@@H]2CC[C@H]3C`, in experiment [6], the Potency entry was “inactive”.
Take `CC12CC3CC(C)(C1)CC(N)(C3)C2`: the Potency result in experiment [1], in experiment [4], in experiment [6] and in experiment [5] was “inactive” in each case.
For `COC1CCC=CO1` (stereo not given), the Potency result in experiment [1], in experiment [4], in experiment [6] and in experiment [5] was “inactive” in each case.
Turning to `CCN(CC)CCOC(=O)C(c1ccccc1)c1ccccc1`, the Potency in experiment [1] was 21.9 µM (active); in experiment [4], 15.5 µM (active); in experiment [6] it was 2.68 µM (active).
The corresponding values for `CC(=O)OCC(=O)[C@@]1(OC(C)=O)[C@@H](C)C[C@H]2[C@@H]3C[C@H](F)C4=CC(=O)C=C[C@]4(C)[C@@]3(F)[C@@H](O)C[C@@]21C` are “inactive”, “inactive” and “inactive”.
As to `COC(C)(C)OC`, in experiment [1], the Potency was 69 µM (active). For the same molecule, the Potency entry in experiment [6] and in experiment [5] was “inactive” in each case.
Consider `CCCCCCCCCCCCCOC(=O)CCSCCC(=O)OCCCCCCCCCCCCC`, for which, in experiment [1], the Potency was 10.6 µM (active). For the same molecule, the activity change, negative = inhibition in experiment [6] is -9.44% [at 15.8 µM].
On to `O=C1NC(=O)c2cccc3cccc1c23`, for which the Potency result in experiment [2] and in experiment [6] was “inactive” in each case. Moreover, in experiment [4], the Potency is 3.17 µM (active).
Turning to `C[C@H](CS)C(=O)N1CCC[C@H]1C(=O)O`, the Potency in experiment [1] is 21.9 µM (active). The Potency entry in experiment [4], in experiment [6] and in experiment [5] was “inactive” in each case.
On to `CC(C)C1CCC(C(=O)N[C@H](Cc2ccccc2)C(=O)O)CC1` (stereo not given in full), for which the Potency entry in experiment [4] and in experiment [6] was “inactive” throughout.
As to `CC(C(=O)O)c1ccc(C(=O)c2cccs2)cc1` (stereo not given), the Potency in experiment [2] is 7.76 µM (active). The Potency result in experiment [6] and in experiment [5] was “inactive” in each case.
Turning to `COc1cc(OC)c2ccc(=O)oc2c1`, the Potency was 7.96 µM (active) in experiment [4] and 39.9 µM (active) in experiment [5].

The values above are taken from PubChem BioAssay (Tox21).
